Source: PubChem BioAssay (National Center for Advancing Translational Sciences (NCATS))
GRP78 ERSR act: qHTS for Inducers of the Endoplasmic Reticulum Stress Response (ERSR) in Human Glioma: qHTS; U87-MG GRP78 promoter luciferase reporter, 16 h; Potency, µM, for the others: at the top dose activation, most hits filed as activators; actives 0.02% (n = 420,000); AID 602332, 2012; also: potency is read from the fitted curve at half-maximal effect; series mostly up to about 76 µM; % of control where 0% means no effect; nearly all actives have a fitted effect of over 35% in size
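Stably transfected U87-MG human glioma cells carrying a GRP78-based luminescent sensor were seeded at 1000 cells/well, pin-dosed with compounds and incubated 16 h. Luciferase reagent was then added, and end-point luminescence was read after 10 min at room temperature.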
PI5P4K alpha inh: qHTS for Inhibitors of phosphatidylinositol 5-phosphate 4-kinase (PI5P4K); PI5P4Kalpha enzyme, ADP-Glo luminescence, 60 min; active compounds read low; max response, %; AID 652105, 2013; actives 1.2% (n = 330,000); active = max response of -50% or lower; inconclusive = between -30% and -50%; inactive = -30% or higher; also: value at the top dose of about 77 µM; % is scaled to controls: 0 for no effect and ±100 for the full control effect
Target sequence (P48426 whole entry, looked up): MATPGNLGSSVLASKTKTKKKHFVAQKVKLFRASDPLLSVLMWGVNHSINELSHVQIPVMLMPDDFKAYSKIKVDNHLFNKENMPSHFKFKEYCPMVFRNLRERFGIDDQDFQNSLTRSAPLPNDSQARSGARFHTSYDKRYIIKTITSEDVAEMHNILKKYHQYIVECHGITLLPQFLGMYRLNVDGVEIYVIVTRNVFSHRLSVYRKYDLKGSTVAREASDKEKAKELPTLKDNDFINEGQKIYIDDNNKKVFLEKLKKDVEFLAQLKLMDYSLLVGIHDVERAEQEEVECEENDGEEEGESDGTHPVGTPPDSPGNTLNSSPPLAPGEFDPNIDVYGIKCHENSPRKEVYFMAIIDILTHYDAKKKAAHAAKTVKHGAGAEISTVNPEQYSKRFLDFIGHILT
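Controls without substrate or without enzyme flank wells where PI5P4Kalpha converts substrate using 5 microM ATP (final). Incubation lasts 60 minutes at room temperature; ADP formed is read by ADP-Glo luminescence.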
PGK inhibitor: qHTS Assay to Find Inhibitors of Phosphoglycerate Kinase | PGK/GAPDH coupled, Kinase-Glo luminescence, 60 min | Potency, µM (series often up to 57.5 µM), for inactives: at the highest dose activity change, negative = inhibition, usual class: inhibitors | actives 0.043% (n = 380,000); also: potency is read from the fitted curve at half-maximal effect; % is scaled to controls: 0 for no effect and ±100 for the full control effect; nearly all actives have a fitted effect of over 60% in size
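Recombinant glycosomal PGK reaction used 1,3-bisphosphoglycerate generated in-well by GAPDH (100nM final) in 100mM TEA pH 7.6, 5mM MgCl2, 0.01% Tween-20. After 60 minutes at room temperature, ATP was read by Kinase-Glo Plus luminescence end-point.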
WRN helicase inh: qHTS for Inhibitors of WRN Helicase; WRN helicase unwinding, fluorescent forked duplex, kinetic; Potency, µM (titrated, usually from 114 µM), inactives show at the top dose activity change, negative = inhibition, hits mostly inhibitors; actives 0.46% (n = 360,000); also: potency is read from the fitted curve at half-maximal effect; % is scaled to controls: 0 for no effect and ±100 for the full control effect; nearly all actives have a fitted effect of over 55% in size
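Screening of the MLSMR collection measured strand separation of a quenched forked DNA duplex (100 nM) by 20 nM WRN with 2 mM ATP, all final. Compounds were preincubated with enzyme 15 min at room temperature.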
FEN1 inhibitor: qHTS Assay for the Inhibitors of Human Flap endonuclease 1 (FEN1); P39748; Recombinant FEN1 flap cleavage, fluorescence, 15 min; Potency, µM (series often up to 114 µM), inactives show at the highest dose activity change, negative = inhibition, hits mostly inhibitors; actives 0.35% (n = 390,000); AID 588795, 2011; also: potency is read from the fitted curve at half-maximal effect; % is scaled to controls: 0 for no effect and ±100 for the full control effect; nearly all actives have a fitted effect of over 65% in size
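In this screen, 50 nM flap DNA substrate was added to 10 nM FEN1 pretreated with compound for 15 min at room temperature; cleavage was followed with reads at 0 and 15 min, and Hill fitting gave concentration–response parameters.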
Pin1 inh: qHTS Assay to Find Inhibitors of Pin1 | Pin1 FP peptide displacement, HiFluor488, 10 min | Potency, µM (doses to about 115 µM), without a hit: at the highest dose activity, negative = inhibition, usual class: inhibitors | actives 0.009% (n = 390,000); active = well fitted inhibition curve with a large enough effect in the polarisation, with a control signal flat, not every such curve was filed as active; inconclusive = small, poorly fitted or top-dose-only effect, or effect the other way, or a change in a side signal; inactive = no such curve, though single readings can be large or run the other way; the % refers to the polarisation; also: potency is read from the fitted curve at half-maximal effect; % is scaled to controls: 0 for no effect and ±100 for the full control effect
Target sequence (Q13526 whole entry, looked up): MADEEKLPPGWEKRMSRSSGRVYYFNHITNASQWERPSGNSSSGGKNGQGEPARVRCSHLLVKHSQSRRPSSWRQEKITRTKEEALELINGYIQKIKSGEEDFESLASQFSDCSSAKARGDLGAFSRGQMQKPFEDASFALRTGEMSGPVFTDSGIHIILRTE
* hit, by the source's call; [ ] = dose if it differs, or a comment. Compounds with a hit are over-represented: about 1.3% of the library has one in this group of screens. Unless noted, calls follow the shape of the dose curve; as a rule, active = well fitted curve in the direction sought with a large enough effect; inconclusive = small, poorly fitted or top-dose-only effect, or another doubt; inactive = no such curve, though single readings can be large; an effect the other way counts as inactive or inconclusive.

For Cc1cccc2c1c1ccc3c(c1n2C)C(=O)C=CC3=O the results were GRP78 ERSR act -8%, PI5P4K alpha inh -73*, PGK inhibitor -8%, WRN helicase inh -8%, FEN1 inhibitor inconclusive and Pin1 inh inconclusive.
For Cc1cc2c(s1)c1cnn(Cc3ccccc3F)c(=O)c1n2Cc1ccccc1F the results were Pin1 inh 1%.
CCOC(=O)c1cc(-c2ccc(/C=C3/C(=O)NC(=O)C(C#N)=C3C)o2)ccc1Cl was read as GRP78 ERSR act -1%, PGK inhibitor 4%, WRN helicase inh inconclusive, FEN1 inhibitor inconclusive and Pin1 inh inconclusive.
Screening O=S1(=O)N=C(Oc2cccc(C(F)(F)F)c2)c2ccccc21 returned Pin1 inh -1%.
For COc1cccc(CN2CCC(n3cc(C(=O)NC4CCCC4)nn3)CC2)c1O the results were GRP78 ERSR act -2%.
`[2H]c1c([2H])c([2H])c2c([nH]c(=S)n2C2CCN(CCCC(=O)c3ccc(F)cc3)CC2)c1[2H]` gave GRP78 ERSR act -4%.
O=C(COC(=O)c1ccc([N+](=O)[O-])o1)NC1CCCC1 was read as GRP78 ERSR act -2%, PI5P4K alpha inh 2, PGK inhibitor inactive, WRN helicase inh -9%, FEN1 inhibitor inconclusive and Pin1 inh -7%.
Screening O=C1CCC[C@@H]2C[C@@]3(C[C@@H]4CCN1[C@H]24)Nc1cc([N+](=O)[O-])ccc1NC3=NCc1ccccc1 returned GRP78 ERSR act -2% and FEN1 inhibitor -19%.
Cc1ccc(S(=O)(=O)NN2C(=O)/C(=C/c3cccs3)SC2=S)cc1 was read as GRP78 ERSR act -3%, PI5P4K alpha inh -59*, PGK inhibitor -2%, WRN helicase inh -7%, FEN1 inhibitor -2% and Pin1 inh -1%.
`O=C(c1ccccc1)c1ccc(O)c(O)c1O` gave GRP78 ERSR act -4%, PI5P4K alpha inh -91*, PGK inhibitor inconclusive, WRN helicase inh 28µM*, FEN1 inhibitor inconclusive and Pin1 inh -21%.
Cc1ccc(N=Nc2c(O)ccc3n[nH]nc23)cc1 was read as GRP78 ERSR act -5%, PI5P4K alpha inh -60*, PGK inhibitor -5%, WRN helicase inh 1%, FEN1 inhibitor 0% and Pin1 inh 13%.
Oc1ccc(CNc2ccc(F)cc2Cl)c2cccnc12 was read as Pin1 inh -3%.
For COc1ccc(NC(=O)c2cc(-c3ccco3)nc3ccccc23)cc1 the results were GRP78 ERSR act -6%, PI5P4K alpha inh inconclusive, PGK inhibitor -15%, WRN helicase inh -22%, FEN1 inhibitor 13% and Pin1 inh 32%.
`CCCCCC(=O)Nc1cccc(C2=NOC3(C2)C[C@@H](C(N)=O)N(C(=O)c2ccc(OC)cc2)C3)c1` (stereo not given in full) gave GRP78 ERSR act -2%, PI5P4K alpha inh 1, PGK inhibitor -20%, WRN helicase inh -1%, FEN1 inhibitor 12% and Pin1 inh 9%.
`Cc1cnc(C(=O)OCC(=O)c2csc(N3CCCCC3)n2)cn1` gave GRP78 ERSR act -4%, PI5P4K alpha inh -60*, PGK inhibitor -8%, WRN helicase inh inconclusive, FEN1 inhibitor -6% and Pin1 inh inconclusive.
Screening COc1cccc(NC(=O)/C(C#N)=C\c2cn(Cc3ccc(C)cc3)c3ccccc23)c1 returned GRP78 ERSR act -2%, PGK inhibitor 0%, FEN1 inhibitor -6% and Pin1 inh 13%.
Cc1ccc2c(C)nc(Nc3nc(CSc4nnc(C)s4)cc(=O)[nH]3)nc2c1 was read as GRP78 ERSR act -1%, PGK inhibitor -7%, WRN helicase inh 14%, FEN1 inhibitor inconclusive and Pin1 inh 3%.
Cn1c2cc(C=O)sc2c2cnn(Cc3ccccc3F)c(=O)c21 was read as Pin1 inh 0%.
`COc1cc(/C=N/NC(=O)c2sc(N)c(C#N)c2C)ccc1O` gave GRP78 ERSR act -7%, PI5P4K alpha inh -84*, PGK inhibitor -4%, WRN helicase inh inconclusive, FEN1 inhibitor -18% and Pin1 inh inconclusive.
N#C/C(=C/c1cn(Cc2ccc(F)cc2)c2ccccc12)C(=O)Nc1cccc(Cl)c1 was read as GRP78 ERSR act -1%, PGK inhibitor 1%, FEN1 inhibitor 89µM* and Pin1 inh inconclusive.
`O=C(COc1ccc(/C=N/NC(=O)c2ccncc2)cc1)Nc1ccccc1` gave GRP78 ERSR act -3%, PI5P4K alpha inh 1, PGK inhibitor -2%, WRN helicase inh -21%, FEN1 inhibitor 1% and Pin1 inh 8%.
`CCCCCCC[n+]1ccc(C)c2ccccc21` gave GRP78 ERSR act -4% and FEN1 inhibitor 3%.
Screening CCc1cc(=O)oc2cc(C)c(CN3CCCC(C)C3)c(O)c12 (stereo not given) returned GRP78 ERSR act -4%, PGK inhibitor -5%, WRN helicase inh 35µM*, FEN1 inhibitor 50µM* and Pin1 inh inconclusive.
Screening CCN(CC)S(=O)(=O)c1ccc(N2CCOCC2)c(NC(=O)c2c3c(nc4ccccc24)CCC3)c1 returned GRP78 ERSR act 0%, PI5P4K alpha inh -59*, PGK inhibitor -8%, WRN helicase inh -26%, FEN1 inhibitor -6% and Pin1 inh inconclusive.
`C=C(C)C(=O)Nc1cccc(C2=NOC3(C2)C[C@@H](C(N)=O)N(C(=O)c2ccc(OC)cc2)C3)c1` (stereo not given in full) gave GRP78 ERSR act 0%, PI5P4K alpha inh inconclusive, PGK inhibitor 2µM*, WRN helicase inh inconclusive, FEN1 inhibitor inconclusive and Pin1 inh 32µM*.
For Cc1cc(O)c(C=O)c2c1C(=O)Oc1c(C)c(O)c3c(c1O2)C(O)OC3=O (stereo not given) the results were GRP78 ERSR act -5%.
Cc1nc2sccn2c1CN1CCOc2ccc(CN3CCN(c4ccc(F)cc4)CC3)cc2C1 was read as GRP78 ERSR act -3%.
`O=C(c1ccc2nc(-c3ccco3)c(-c3ccco3)nc2c1)N1CCN(c2ccccc2)CC1` gave GRP78 ERSR act -5%, PGK inhibitor -2%, WRN helicase inh -22%, FEN1 inhibitor -4% and Pin1 inh inconclusive.
